Assay results from PubChem BioAssay.
For part of these data: Entries with a potency or affinity are not part of this list. Activity calls are given as the source filed them. Unless noted, cut-off not given; nearly all actives show IC50 up to about 0.91 µM.

target: Protein kinase 7 (PK7), Plasmodium falciparum 3D7 (PF3D7_0213400) (UniProt Q7YTF7); assay: inhibition of Plasmodium PK7 catalytic activity – biochemical, TCAMS antimalarial set, Kinase-Glo luminescence (AID 1159587; call rule not given here); settings: recombinant PfPK7, Kinase-Glo ATP depletion luminescence
Sequence (Q7YTF7 1-343): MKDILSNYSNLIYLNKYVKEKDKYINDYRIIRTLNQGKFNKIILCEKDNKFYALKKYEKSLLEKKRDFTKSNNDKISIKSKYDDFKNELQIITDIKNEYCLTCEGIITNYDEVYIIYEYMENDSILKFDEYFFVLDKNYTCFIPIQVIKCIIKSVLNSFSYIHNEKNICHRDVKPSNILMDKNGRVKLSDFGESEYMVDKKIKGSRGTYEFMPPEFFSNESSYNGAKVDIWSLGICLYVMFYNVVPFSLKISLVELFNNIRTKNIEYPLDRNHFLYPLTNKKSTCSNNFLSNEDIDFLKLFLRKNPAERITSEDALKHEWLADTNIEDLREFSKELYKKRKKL

outcome, inactive:
OC1CCCN(Cc2ccc(-c3ccc(-c4nc5ccc(F)cc5[nH]4)cc3)cc2)C1 (configuration not stated), Cc1cccc(CN2CCCN(Cc3ccc(C(=O)Nc4ccc(C)c(F)c4)cc3)CC2)c1, Cn1cncc1C(=O)Nc1cccc(-c2ccc(-c3nc4ccc(F)cc4[nH]3)cc2)c1, CSc1ccccc1NC(=S)NC1CCN(CCCCCNC(=O)/C=C/c2ccc(Cl)c(Cl)c2)CC1, NC(=O)C1Cc2ccccc2CN1CC(=O)Nc1ccccc1Sc1ccccc1 (configuration not stated), Cc1nc(/N=C(\N)NC(=O)NC2CCCCC2)nc2ccccc12, Fc1ccc(-c2cncc(Nc3ccncc3)n2)cc1, Cc1ccc(Nc2nc(C)cc(NC3CCCC3)n2)cc1, O=C(Nc1cccc(CN2CCCN(Cc3ccsc3)CC2)c1)c1cc2ccccc2s1, CCc1cccc(OCC2CCCN(c3ccc(C(=O)NC4CC4)cn3)C2)c1 (configuration not stated)

target: Calcium-dependent protein kinase 4 (Plasmodium falciparum (isolate 3D7)) (UniProt Q8IBS5); assay: PfCDPK4 kinase inhibitors, biochemical, TCAMS library (AID 1159588); settings: recombinant PfCDPK4, Kinase-Glo ATP depletion luminescence
Sequence (Q8IBS5 whole entry, looked up): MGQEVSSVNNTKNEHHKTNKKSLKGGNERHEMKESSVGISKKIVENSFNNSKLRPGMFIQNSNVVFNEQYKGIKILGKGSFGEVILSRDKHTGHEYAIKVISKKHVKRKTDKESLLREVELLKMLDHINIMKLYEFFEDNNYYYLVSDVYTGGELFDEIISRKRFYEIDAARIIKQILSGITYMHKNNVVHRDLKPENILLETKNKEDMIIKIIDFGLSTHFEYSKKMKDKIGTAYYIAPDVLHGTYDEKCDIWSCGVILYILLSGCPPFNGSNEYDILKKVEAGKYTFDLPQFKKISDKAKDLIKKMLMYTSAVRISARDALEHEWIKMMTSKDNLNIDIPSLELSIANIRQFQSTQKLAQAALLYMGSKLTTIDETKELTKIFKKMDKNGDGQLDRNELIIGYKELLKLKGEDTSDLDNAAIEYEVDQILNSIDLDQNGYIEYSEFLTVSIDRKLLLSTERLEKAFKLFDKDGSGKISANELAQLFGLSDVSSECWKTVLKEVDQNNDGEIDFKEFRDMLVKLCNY

outcome, inactive:
c1ccc(CCNCc2cccc(-c3ccc(CNc4ccc5ncccc5c4)cc3)c2)cc1, CC(C)(C)Oc1ccc(C[C@@H]2NC3(C(=O)N(Cc4ccc(Cl)c(Cl)c4)c4ccccc43)C3C(=O)N(c4ccc(Br)cc4)C(=O)C32)cc1 (some centres not stated), CCOc1ccccc1CNc1nccc(NCCc2cn(C)c3ccccc23)n1, COc1ccc(CNCc2ccsc2)cc1-c1ccc(OC)c(S(=O)(=O)NCCN2CCCC2)c1, COC1CCC(C(=O)Nc2ccc(-c3cccc(-c4nc5c(C)cccc5[nH]4)c3)cc2)CC1 (configuration not stated), CC(C)c1ccc(-c2noc(SCC(=O)N3CCCCC3C)n2)cc1 (configuration not stated), COc1cc(OC)c(NC(=O)Nc2ccnc3ccccc23)cc1Cl, CCn1c2c(c(=N)c3ccccc31)CCC2, CC(=O)Nc1ccc(S(=O)(=O)Nc2c(C)cc(Cc3cnc(N)nc3N)cc2C)cc1, O=C(CCn1c2ccccc2c2ccccc21)NN=Cc1ccco1, COc1cc(CCN=C(N)/C=C/c2ccc(Cl)cc2)ccc1Cl, CC(C)CC(NC(=O)c1cccc(OCCN2CCOCC2)c1)C(=O)NC(/C=N/NC(=O)c1ccccc1)CCc1ccccc1 (configuration not stated), O=C(/C=C/c1c(Cl)cccc1Cl)NC1CCC(CN2CCC(c3c[nH]c4ccncc34)CC2)CC1 (configuration not stated), CN1CCC(Oc2ccc(CN3CC[C@H](NC(=O)c4ccc(F)c(F)c4)C3)c3ccccc23)C1 (some centres not stated), O=C(/C=C/c1ccc2ccccc2c1)NCC1(c2ccc(-c3ccccc3)cc2)CCOCC1, CC1(C)N=C(N)N=C(N)N1OCc1cccs1, CC(C)c1cn2c3c(cc(C(=O)N[C@@H](Cc4ccccc4)[C@H](O)CNC4CCOCC4)cc13)N(C)S(=O)(=O)CC2, COc1ccc2nccc([C@@H](O)CN3CCC(NC(=O)/C=C/c4ccc5[nH]c(=O)ccc5c4)CC3)c2c1, Cc1ccc(C(=O)NC2CCN(CCNC(=O)Nc3cc(C)nc4ccccc34)CC2)cc1, CCOC(=O)c1ccc2nc(-c3ccc(C(=O)NC4CCN(Cc5ccccc5)CC4)s3)[nH]c2c1, COc1ccc(C(=O)Nc2cc(Br)c3c(c2)CNCC3)cc1C(F)(F)F, C=CCn1c(Sc2ccc(C#N)c([N+](=O)[O-])c2)nnc1-c1ccc(OC)cc1, CC(C)c1ccc2[nH]c(C(=O)NC3CCC(N4CCCc5ccc(C#N)cc5C4)CC3)cc2c1 (configuration not stated), OC[C@H](Nc1nc(C(Oc2ccccc2)c2ccccc2)nc2[nH]ncc12)c1ccccc1 (some centres not stated), COc1ccccc1-n1c(-c2ccc3ccccc3c2)csc1=NC(=O)c1ccccc1, CN(C)Cc1c(O)ccc2[nH]c(-c3ccc(OC(F)(F)F)cc3)nc12, COc1ccc(CN2CCC(N3CCc4cc(NC(=O)c5cc(C)on5)ccc43)C2)cc1Cl (configuration not stated), CCN(CC)CCNc1ccc(Nc2ccnc3cc4ccccc4cc23)cc1, c1cncc(CCNCc2cccc(-c3ccc(-c4nc5ccccc5[nH]4)s3)c2)c1, CNC(=O)c1cc(Nc2nnc(-c3ccc(C)c(S(=O)(=O)NC4CCCCC4)c3)c3ccccc23)ccc1OC, OC1CCCN(Cc2ccc(-c3ccc(-c4nc5ccc(F)cc5[nH]4)cc3)cc2)C1 (configuration not stated), Cc1cccc(CN2CCCN(Cc3ccc(C(=O)Nc4ccc(C)c(F)c4)cc3)CC2)c1
